ChEMBL document CHEMBL3988442, “University of Dundee, Small-Polar-MMV Screening Library” (2021)
The campaign covered roughly 48,000 compounds. About 13,000 (27%) showed an effect of 50% or more. The list shows a part of the results.

Test system: Wolbachia pipientis
Experiment: Anti-Wolbachia Cell-Based Screen
Assay type: functional
Parameters: scale not given: in the data most compounds retested in dose-response had high values
Conditions: 5 µM

| Structure (SMILES) | Percent Effect [%] |
| --- | --- |
| Cc1nc(C)n(CC2CCCN2Cc2cn3c(C)cccc3n2)n1 (centres undefined) | -8.673 |
| CCCn1ccc2cc(NC(=O)CC3CCCO3)ccc21 (centres undefined) | 3.072 |
| COCC1CCCN(C(=O)c2ccccc2NCc2cccnc2)C1 (centres undefined) | 97.72 |
| Cc1ccc(-c2nn(-c3cccc(F)c3)cc2CN(C)CCO)o1 | -10.45 |
| Cc1cn2c(CN(C)C(=O)c3ncoc3C)c(C)nc2s1 | -12.17 |
| O=C(Cn1nc2c(cc1=O)CCCC2)N[C@@H](Cc1ccccc1)C(=O)O | 3.393 |
| CC(C)C(=O)N1CCC(c2nc3ccccn3c2NC(C)(C)C)CC1 | 120.3 |
| O=C(NCC1CCS(=O)(=O)C1)Nc1ccccn1 (centres undefined) | 11.69 |
| COc1ccnc(N(C)Cc2ccccc2O)n1 | -0.8473 |
| Cc1ccc(C)c(CNC(=O)NC(C)(C(=O)O)c2ccco2)c1 (centres undefined) | 3.789 |
| Cc1ncoc1C(=O)N1CCc2[nH]nc(-c3ccc4c(c3)OCO4)c2C1 | -5.297 |
| CNC(=O)[C@@H](c1ccccc1)N1CCC[C@H]1C(=O)NCc1cccnc1.Cl.Cl | -3.423 |
| Cc1nc[nH]c1CN(Cc1ccc(F)cc1)C1CC(C)(C)NC(C)(C)C1 | 102.8 |
| COCCN(Cc1ccncc1)C(=O)C1COc2ccccc2C1 (centres undefined) | -25.57 |
| CCC[C@@H]1CN(C(=O)c2ccccc2-c2ncc[nH]2)C[C@H]1N(C)C | 29.83 |
| Cc1[nH]/c(=N\C(=O)c2csc(NCC(C)C)n2)sc1C | 1.657 |
| Cc1ccc(OCC(=O)N2CCCC(n3nc(C)nc3C)C2)cc1 (centres undefined) | 110.7 |
| CC(=O)N1CCCC(C(=O)N2CCN(c3cnn(C)c(=O)c3)CC2)C1 (centres undefined) | -1.408 |
| CCN1CC(CN2CCOCC2)Oc2ncccc2C1=O (centres undefined) | 121.1 |
| CC(O)CC(C)(C)CNC(=O)NCc1cccc(-n2ccnc2)c1 (centres undefined) | 13.1 |
| CN1CC(=O)N(c2ccsc2)CC12CCN(Cc1nccn1C)C2 (centres undefined) | 2.996 |
| OC1(CN2CCCC2)COCCN(c2cc(C(F)(F)F)ccn2)C1 (centres undefined) | 99.83 |
| CCC(=O)Nc1ncn(Cc2cccnc2)n1 | 8.509 |
| Cc1nc(CN(C)S(=O)(=O)c2ccc(F)cc2Br)no1 | -1.638 |
| CN(C)c1nccc(N2CCO[C@H]3CN(CC4CCOCC4)C[C@H]32)n1 | 11.02 |
| Cc1cnn(C2CCCN(C(=O)c3cn4ccccc4n3)C2)c1 (centres undefined) | 104.2 |

| Structure (SMILES) | Percent Effect [%] |
| --- | --- |
| O=C(NCc1cccc(F)c1)NCC(O)c1cccc(F)c1 (centres undefined) | 96.97 |
| COc1c(C2CCCN2C(=O)c2ccnc(C)n2)c(C)nn1C (centres undefined) | 135.1 |
| Cn1cc(CC2CCN(C(=O)NCc3csc(C4CC4)n3)C2)cn1 (centres undefined) | 102.9 |
| CCc1nc(CC(=O)NC(C#N)CC(C)C)cs1 (centres undefined) | 0.9973 |
| CCN(CC)c1ncnc2c1CCN(CC1CCOCC1)CC2.O=C(O)C(F)(F)F | -1.394 |
| N#Cc1c(F)cccc1N1CCN(S(=O)(=O)c2cccs2)CC1 | -7.537 |
| CS(=O)(=O)c1ccc(CNC(=O)N2CCC(c3ccccc3)CC2)cc1 | -1.969 |
| CCN(CC)S(=O)(=O)N1CC[C@H](c2ccccc2)[C@@H]2[C@H]1CCCCN2C | 135.6 |
| CCOCCCNC(=O)CN(c1cc(C)cc(C)c1)S(C)(=O)=O | 107.2 |
| O=C(c1ccc(=O)[nH]n1)N1CCCC(O)(CN2CCC(F)(F)CC2)CC1 (centres undefined) | 110.9 |
| CC(C)c1ccc(N2CCc3onc(-c4ccc(F)c(F)c4)c3C2)nn1 | 26 |
| Cc1cnn(CC2CCCN2C(=O)c2ccc(F)c(F)c2)c1 (centres undefined) | 123.6 |
| CCOC1CC2(CCN(Cc3cccn3C)CC2)C1.O=C(O)C(F)(F)F | 0.1287 |
| O=C(O)C(F)(F)F.O=C(O)C(F)(F)F.c1csc(CN2CCO[C@H]3[C@H](OCCN4CCCC4)CC[C@@H]32)n1 | 6.605 |
| CC(C)c1cc(C(=O)NC2CCN(CC(N)=O)CC2)nn1C(C)(C)C | 128 |
| CCOC(=O)[C@]12CCCN(Cc3cccs3)C[C@H]1CN(CC(C)C)C2.O=C(O)C(F)(F)F.O=C(O)C(F)(F)F | 98.32 |
| Cc1cc(C)c2c(N3CCCN(C(=O)C4CCC4)CC3)ncnc2n1 | 89.28 |
| Cc1nc[nH]c1CN1CCCC(CNC(=O)c2ccncn2)C1 (centres undefined) | -3.697 |
| COc1ccc(S(=O)(=O)Nc2cccnc2-n2cncn2)cc1C | -1.49 |
| Cc1noc(CCCC(=O)N(CC2CCOC2)C2CC2)n1 (centres undefined) | -3.8 |
| Cn1ccnc1CN1C[C@@H](F)[C@@H](OCc2nc3cnccc3[nH]2)C1 | 4.118 |
| CC(C)CN1CCCn2nc(CNC(=O)NC(C)(C)C)cc2C1 | -2.187 |
| Cc1nnc2n1CCN(CC(=O)NC(C)c1cc3ccccc3o1)C2 (centres undefined) | -0.5236 |
| Cc1nn(-c2ccccc2)c(C)c1CC(=O)NC1CC(=O)N(C)C1 (centres undefined) | 10.3 |
| COc1ccsc1C(=O)NC1CCN(c2ccc(C#N)cc2)CC1 | -30.88 |
| Cn1c(CN2CCCC2)nnc1C1CCCN(C(=O)N2CCOCC2)C1 (centres undefined) | -16.59 |

| Structure (SMILES) | Percent Effect [%] |
| --- | --- |
| CNc1nc(C)cc(N2CCC(C(=O)O)(n3ccc(C(C)C)n3)CC2)n1 | -25.68 |
| COCc1ccccc1CNCc1c(C)nn(C)c1N(C)C | 5.243 |
| Cn1cc(CN2CCC(F)(F)C3(CCN(c4ncccn4)C3)C2)cn1.O=C(O)C(F)(F)F.O=C(O)C(F)(F)F (centres undefined) | 111.9 |
| COc1cccc(C(=O)N2CCN(C(=O)CCn3ccnc3)CC2)c1 | -2.961 |
| CC(C)[C@@H]1CN(Cc2ccccc2C#N)C[C@H]1C(=O)O | -3.453 |
| CCC[C@@H]1CN(S(=O)(=O)c2ccc(C)c(F)c2)C[C@H]1N(C)C | -4.153 |
| Cc1ccc(O)c(C(=O)NCCCS(=O)(=O)Cc2ccccc2)c1 | -4.048 |
| COc1ccc(OC)c(CCNc2ncc(S(N)(=O)=O)s2)c1 | -19.79 |
| CNC(=O)c1cnc2c(C)csc2c1 | 142.5 |
| CN(C(=O)c1cccn1C)C1CCC(NC(=O)OC(C)(C)C)CC1 (centres undefined) | -22.93 |
| COCCN(Cc1ccccc1)Cc1csc(-c2ncccn2)n1 | 9.824 |
| Cc1nccn1-c1cccc(C2CCCN(C3CCCC3)C2)n1 (centres undefined) | 98.22 |
| Cc1ccccc1CN1CCN(C(=O)CN2CCOC2=O)CC1 | -7.914 |
| O=C(Cc1ccc(Cl)cc1)N1CCC(O)(C(F)(F)F)C1 (centres undefined) | -18.33 |
| Cc1ccc2oc([C@H]3CCN(Cc4ccccc4)C3)nc2c1 | -4.088 |
| COc1ccc(CN(C(=O)C2CCCO2)c2ccncc2)cc1 (centres undefined) | -15.48 |
| Cc1cnn(CCC(=O)NS(=O)(=O)N2CCc3ccccc32)c1 | 5.056 |
| CN(Cc1ccc2nsnc2c1)CC1(O)CCNC1 (centres undefined) | 4.818 |
| COCCCN1CC2(CCN(Cc3ncc[nH]3)CC2)CC1=O | 10.5 |
| Cc1cccc2c1cnn2CCCNC(=O)CCCC(=O)O | -9.765 |
| Cc1ccc(N2CCCc3sc(C(=O)NCc4ccncc4)nc32)nn1 | -3.066 |
| O=C(O)C(F)(F)F.O=C(c1ccccn1)N1CCC2(CC1)C(=O)Nc1ccccc12 | -9.696 |
| O=C(O)C(F)(F)F.O=C1CCCN1Cc1nnn2c1CN(c1cccnc1)CCC2 | 87.49 |
| CN(C)S(=O)(=O)N1CCC(Oc2ccc(C#N)cn2)CC1 | -10.68 |
| Cc1cnccc1NCCNC(=O)C1CCCN(Cc2ccco2)C1 (centres undefined) | 5.628 |
| COc1ccc(OCC(=O)NS(=O)(=O)c2ccc(Br)s2)cc1 | 71.28 |

| Structure (SMILES) | Percent Effect [%] |
| --- | --- |
| O=C(CO[C@@H]1CC[C@H]2[C@H]1OCCN2CC1CCOCC1)N1CCCC1.O=C(O)C(F)(F)F | -8.196 |
| COCCN(CCOC)c1nc2c(s1)c(C)nn2C | 0.9407 |
| Cc1nc(CN(C)Cc2csc(-c3cccs3)n2)co1 | -5.147 |
| CC(C)NS(=O)(=O)c1ccccc1CNCc1cccc(O)c1 | -3.142 |
| CCC(CC)NC(=O)c1cccnc1N1CCCC1c1ccccn1 (centres undefined) | 119.8 |
| C=Cc1ccc(C(=O)N2CCCC(Nc3ccc(F)c(F)c3)C2)cc1 (centres undefined) | -24.37 |
| CCn1cnnc1CNC(=O)c1cc(Cl)ccc1OC | 2.71 |
| CN(C)C(=O)c1cc(S(=O)(=O)N2CCCC2Cn2ccnc2)cn1C (centres undefined) | 11.52 |
| CCc1ccc(CC(=O)N2CCN(c3nccn3C)CC2)cc1 | 102.2 |
| CCn1ncc(NC(=O)c2cc(C3CC3)nc3c2c(C)nn3C)c1C | 0.1323 |
| Cc1nc(C)c(CN2CCOC(Cc3ccccc3Cl)C2)nc1C (centres undefined) | -25.93 |
| COc1cc(Cl)cc(CN2CCCC(N3CCCC3)C2)c1OC (centres undefined) | 116 |
| CCCSc1ncc(-c2nccn2CCO)cn1 | -55.57 |
| CNC(=O)[C@H]1C[C@@H]2CN(C(=O)c3cccnc3)C[C@@H]2N1S(C)(=O)=O.O=C(O)C(F)(F)F | 86.97 |
| COc1ccc(N2CCNC(C(N)=O)C2)cc1 (centres undefined) | 90.5 |
| Cn1ccc(C(=O)NCc2ccccc2CN2CCCC2)cc1=O | 88.78 |
| FC(F)(F)c1n[nH]c2c1CN(Cc1cn3ccccc3n1)CC2 | 10.05 |
| CCC[C@@H]1CN(C(=O)c2c(F)ccc(OC)c2F)C[C@H]1C(=O)O | -8.772 |
| CC(C)c1csc(C2CCCN(C(=O)c3ccc(=O)n(C)n3)C2)n1 (centres undefined) | -15.66 |
| CO[C@@H]1CCN(c2ncc(F)cn2)[C@@H]2CN(Cc3cccnc3)C[C@@H]21.O=C(O)C(F)(F)F.O=C(O)C(F)(F)F.O=C(O)C(F)(F)F | -6.486 |
| Cc1csc([C@@H]2C[C@@H]3CCN(C(=O)c4cnccn4)C[C@H]3O2)n1 | -0.1445 |
| CN(Cc1cn2c(n1)CN(C(=O)c1cccnc1)CC2)Cc1ccco1 | -4.152 |
| CCOCC(=O)N1C[C@H]2CC[C@@H]1CN(C(=O)c1ccncc1)C2 | -0.6982 |
| O=C(NCCNC(=O)c1scnc1Cl)c1ccccc1 | -1.754 |
| CCc1ccsc1C(=O)N1CCCC(c2noc(C)n2)C1 (centres undefined) | -6.826 |
| CCN1CCCC(C)(C(=O)NCc2nnnn2-c2ccccc2)C1 (centres undefined) | 65.9 |
